# Values of other authors, collected in PubChem BioAssay AID977610.
# About 3,600 (100%) of roughly 3,600 compounds were called active. Cut-off not given; nearly all actives show Ki up to about 18000 µM. The set was probably picked from earlier hits. This is one part of the list.
# Assay: PubChem AID 977610
# Details: PDB protein-ligand complexes, literature Ki
# [1] = protein: type II dehydroquinase dehydratase from Mycobacterium tuberculosis, PDB entry 4kiw unless noted
structure (smiles),measurement,setting,value
O=C(O)c1cc(OCc2cccc([N+](=O)[O-])c2)cc(C(=O)O)c1,Ki,[1],"140 µM [protein: type II dehydroquinase dehydratase from Mycobacterium tuberculosis, PDB entry 4kiu] (active)"
O=C(O)c1cc(NCc2cccc([N+](=O)[O-])c2)cc(C(=O)O)c1,Ki,[1],7.5 µM (active)
O=C(O)c1cc(O)c(O)c(Oc2cccc([N+](=O)[O-])c2)c1,Ki,[1],"50 µM [protein: type II dehydroquinase dehydratase from Mycobacterium tuberculosis, PDB entry 4kij] (active)"
CCC(CC)O[C@@H]1C=C(C(=O)O)C[C@H](N)[C@H]1NC(C)=O,Ki,"protein: Neuraminidase from the B/Lyon/CHU/15.216/2011 virus, PDB entry 4cpy",0.491 µM (active)
same,Ki,"protein: Neuraminidase, PDB entry 4gzp",0.0143 µM (active)
CCC(CC)O[C@@H]1CC(C(=O)O)C[C@H](N)[C@H]1NC(C)=O (some centres undefined),Ki,[1],"0.017 µM [protein: neuraminidase, PDB entry 4gzt] (active)"
O[C@@H]1[C@@H](O)[C@H](O)[C@]2(O)CC[C@H]1N2,Ki,[1],"4600 µM [protein: Beta-glucosidase 1, PDB entry 4iie] (active)"
O=C(O)CCCC(=O)O,Ki,[1],"30000 µM [protein: Delta-1-pyrroline-5-carboxylate dehydrogenase, mitochondrial, PDB entry 4lh3] (active)"
O=C(O)C(O)(C(F)(F)F)C(F)(F)F,Ki,[1],"27 µM [protein: Mandelate racemase, PDB entry 4fp1] (active)"
O=C(CO)[C@@H](O)[C@H](O)CF,Ki,[1],"25 µM [protein: XYLULOSE KINASE, PDB entry 4bc5] (active)"
CC(C)CN(C[C@@H](O)[C@H](Cc1ccccc1)NC(=O)O[C@H]1CO[C@H]2OCC(F)(F)[C@H]21)S(=O)(=O)c1ccc(N)cc1,Ki,[1],"5.8e-06 µM [protein: HIV-1 Protease, PDB entry 4u8w] (active)"
C[C@](COC(=O)Cc1ccccc1)([C@@H](Nc1c(C=O)cc2ccccn12)C(=O)O)S(=O)O,Ki,[1],"0.042 µM [protein: Beta-lactamase SHV-1, PDB entry 4gd6] (active)"
OC(c1ccc(Cl)s1)(c1ccc(Cl)s1)[C@H]1CN2CCC1CC2,Ki,[1],"0.36 µM [protein: Choline kinase alpha, PDB entry 4da5] (active)"
CC(=O)N[C@H](Cc1ccccc1)P(O)O,Ki,[1],"10 µM [protein: Serine protease splA, PDB entry 3ufa] (active)"
CN(C)C[C@@H](c1ccc(O)cc1)C1(O)CCCCC1,Ki,[1],"235 µM [protein: Transporter(delta13 mutant), PDB entry 4mm7] (active)"
O=C(O)C[C@@]12O[C@H]3C=CCN[C@H]3[C@@H]1C(=O)N[C@H]2C(=O)O,Ki,[1],"210 µM [protein: Glutamate receptor 2, PDB entry 4isu] (active)"
Nc1cccc(F)c1C(=O)O,Ki,[1],"34 µM [protein: Mycobacterium tuberculosis anthranilate phosphoribosyl transferase, PDB entry 4owo] (active)"
Nc1c(F)cccc1C(=O)O,Ki,[1],"1090 µM [protein: Mycobacterium tuberculosis anthranilate phosphoribosyl transferase, PDB entry 4owm] (active)"
Cc1ncc(CO[P+](O)(O)O)c(CN=Nc2nc3ccccc3s2)c1O,Ki,[1],"10.4 µM [protein: Mycobaterium tuberculosis transaminase BioA, PDB entry 4mqp] (active)"
O[C@H]1[C@H](O)[C@@H](O)CN2CC[C@H](O)[C@H]12,Ki,[1],"6.6 µM [protein: Beta-glucosidase 1, PDB entry 4iif] (active)"
Nc1ccc(F)cc1C(=O)O,Ki,[1],"60 µM [protein: Mycobacterium tuberculosis anthranilate phosphoribosyl transferase, PDB entry 4own] (active)"
Nc1cc(F)ccc1C(=O)O,Ki,[1],"380 µM [protein: Mycobacterium tuberculosis anthranilate phosphoribosyl transferase, PDB entry 4n8q] (active)"
Nc1nc(-c2ccc(Cc3ccccc3)cc2)cs1,Ki,[1],"2 µM [protein: Human Leukotriene A4 Hydrolase, PDB entry 4l2l] (active)"
CCCCSC[C@H]1CN(Cc2c[nH]c3c(N)ncnc23)C[C@@H]1O,Ki,[1],"1.5e-06 µM [protein: 5'-methylthioadenosine/S-adenosylhomocysteine nucleosidase, PDB entry 4f3c] (active)"
